# Measured values taken from PubChem BioAssay (NCATS).
# Several values for one entry are separate records, joined by “and”; a condition that tells them apart may be missing. Identical values can stand only once. Results filed as inconclusive are left out. A call without a number means that no potency is given here. Unmarked numbers belong to inactive results. Activity calls are given as the source filed them. Unless noted, calls come from the whole dose curve; as a rule, active = well fitted curve in the direction sought with a large enough effect; inconclusive = small, poorly fitted or top-dose-only effect, or another doubt; inactive = no such curve, though single readings can be large; an effect the other way counts as inactive or inconclusive.
# Key:
# [1] = biological target: Calcium and integrin-binding protein 1 (Homo sapiens) (UniProt Q99828); test: Primary qHTS for Identification of Calcium Integrin Binding Protein 1 (CIB1) Competitor (AID 1508620);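 note: GST tagged CIB1 binding a fluorescein labelled alphaIIb integrin peptide tracer; top concentration of the series differs between compounds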
# Sequence of Calcium and integrin-binding protein 1 (Homo sapiens) (Q99828 whole entry, looked up): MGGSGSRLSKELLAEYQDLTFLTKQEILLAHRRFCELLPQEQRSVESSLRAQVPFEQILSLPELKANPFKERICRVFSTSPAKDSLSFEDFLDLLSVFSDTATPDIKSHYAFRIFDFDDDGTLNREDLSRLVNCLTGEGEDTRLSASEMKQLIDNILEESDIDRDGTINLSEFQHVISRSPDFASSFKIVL
# Summary of the method: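 CIB1-GST (1 uM final) and compound incubated 15 min at room temperature before adding FITC-alphaIIb peptide tracer (100 nM final). Competition for binding read by fluorescence polarization (ex 480, em 540) after another 15 min at room temperature.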
# [2] = Primary qHTS for small molecule stabilizers of the endoplasmic reticulum resident proteome: Secreted ER Calcium Modulated Protein (SERCaMP) assay (AID 1508630)
# Summary of the method: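 GLuc-SERCaMP-expressing SH-SY5Y cells, pretreated 16 h with compound, are challenged with thapsigargin to empty ER calcium stores; after 4 h, coelenterazine is added directly to the medium and luminescence is imaged.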
# [3] = biological target: Cytochrome P450 2D6 (Homo sapiens) (UniProt P10635); test: Cytochrome P450 family 2 subfamily D member 6 (CYP2D6) small molecule antagonists: luciferase biochemical (cell-free) qHTS assay (AID 1645840; active = well fitted curve in the direction sought with a large enough effect in the repeat runs; an effect the other way counts as inactive or inconclusive; note: potency is the fitted concentration of half-maximal effect; nearly all actives have a fitted effect of over 55% in size)
# Sequence of Cytochrome P450 2D6 (Homo sapiens) (P10635 whole entry, looked up): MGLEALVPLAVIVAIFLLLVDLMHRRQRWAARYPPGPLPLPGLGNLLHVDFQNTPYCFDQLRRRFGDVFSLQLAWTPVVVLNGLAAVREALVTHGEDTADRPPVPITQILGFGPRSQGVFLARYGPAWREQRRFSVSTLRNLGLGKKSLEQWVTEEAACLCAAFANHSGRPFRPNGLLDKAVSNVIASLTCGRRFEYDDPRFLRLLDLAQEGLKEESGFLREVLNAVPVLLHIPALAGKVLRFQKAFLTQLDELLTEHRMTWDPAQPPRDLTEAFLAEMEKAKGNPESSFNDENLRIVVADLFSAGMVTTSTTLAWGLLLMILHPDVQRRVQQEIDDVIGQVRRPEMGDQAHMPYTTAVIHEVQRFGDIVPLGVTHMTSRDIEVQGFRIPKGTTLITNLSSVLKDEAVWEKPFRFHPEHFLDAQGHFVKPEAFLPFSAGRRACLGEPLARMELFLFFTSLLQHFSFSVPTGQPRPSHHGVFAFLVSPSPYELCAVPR
# Summary of the method: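 P450-Glo luminescent screen: recombinant CYP2D6 enzyme–proluciferin substrate mix preincubated with compound 10 min at room temperature, then NADPH regeneration added for 1 h at room temperature. Detection reagent added for 20 min; luciferin light read as relative luminescence units.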
# [4] = Primary qHTS for inhibitors of nuclear receptor binding SET domain protein 2 (NSD2) in an isogenic RCH-ACV NSD2 p.E1099K mutant (9B) (AID 1645876); note: potency is the fitted concentration of half-maximal effect; nearly all actives have a fitted effect of over 70% in size
# [5] = Primary qHTS for inhibitors of nuclear receptor binding SET domain protein 2 (NSD2) in an RCH-ACV wild type WT cells (2C) (AID 1645877); note: potency is the fitted concentration of half-maximal effect; nearly all actives have a fitted effect of over 70% in size
# [6] = biological target: Cytochrome P450 2C9 (Homo sapiens) (UniProt P11712); test: Cytochrome P450 family 2 subfamily C member 9 (CYP2C9) small molecule antagonists: luciferase biochemical (cell-free) qHTS assay (AID 1645842; active = well fitted curve in the direction sought with a large enough effect in the repeat runs; an effect the other way counts as inactive or inconclusive; note: potency is the fitted concentration of half-maximal effect; nearly all actives have a fitted effect of over 55% in size)
# Sequence of Cytochrome P450 2C9 (Homo sapiens) (P11712 whole entry, looked up): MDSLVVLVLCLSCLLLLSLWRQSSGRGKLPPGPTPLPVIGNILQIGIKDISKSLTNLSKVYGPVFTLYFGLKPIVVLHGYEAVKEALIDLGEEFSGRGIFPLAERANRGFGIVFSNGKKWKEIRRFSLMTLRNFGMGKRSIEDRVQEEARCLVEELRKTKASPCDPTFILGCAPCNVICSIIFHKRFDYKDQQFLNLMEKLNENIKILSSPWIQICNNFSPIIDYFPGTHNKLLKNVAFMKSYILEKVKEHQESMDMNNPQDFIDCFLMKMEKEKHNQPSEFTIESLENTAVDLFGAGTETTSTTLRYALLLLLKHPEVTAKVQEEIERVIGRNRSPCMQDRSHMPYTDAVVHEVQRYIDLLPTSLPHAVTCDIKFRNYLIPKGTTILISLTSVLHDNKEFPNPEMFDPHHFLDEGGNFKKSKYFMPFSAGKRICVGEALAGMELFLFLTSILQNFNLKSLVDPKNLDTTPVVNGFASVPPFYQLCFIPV
# Summary of the method: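 Luminescence, after 20 min with luciferin detection reagent, reflected CYP2C9 turnover during a 1 h NADPH-driven reaction at 37C. Enzyme-substrate mix contained 0.4% bovine serum albumin and was preincubated with compound 10 min at room temperature.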
smiles,measurement,setting,value
Nc1nc(=O)n([C@H]2CSC(CO)O2)cc1F (stereo not given in full),Potency,[1],inactive
same,outcome,[2],inactive
CC[C@H]1OC(=O)[C@H](C)[C@@H](O[C@H]2C[C@@](C)(OC)[C@@H](O)[C@H](C)O2)[C@H](C)[C@@H](O[C@@H]2O[C@H](C)C[C@H](N(C)C)[C@@H]2O)[C@](C)(OC)C[C@@H](C)C(=O)[C@H](C)[C@@H](O)[C@]1(C)O,Potency,[1],inactive
same,outcome,[2],inactive
CCC(C=C[C@@H]1OC(=O)C=C[C@H]1C)=C[C@H](C)CC=CC(C)=C[C@@H](C)C(=O)[C@@H](C)[C@H](O)[C@@H](C)CC(C)=CC(=O)O,"activity change, negative = inhibition",[1],3.68% [at 2.24 µM]
same,"activity change, negative = inhibition",[2],41.2% [at 1.51 µM]
C[C@H]1C[C@H]2[C@@H]3CCC4=CC(=O)C=C[C@]4(C)[C@@H]3C(=O)C[C@]2(C)[C@@]1(O)C(=O)CO,Potency,[1],inactive
same,outcome,[2],inactive
Cn1cc(C=CC(=O)c2cccc(F)c2)cc1C=CC(=O)NO,Potency,[1],inactive
same,outcome,[2],inactive
CC(=O)O[C@@]12CO[C@H]1C[C@H](O)[C@@]1(C)C(=O)[C@H](O)C3=C(C)[C@@H](OC(=O)C(O)[C@@H](NC(=O)OC(C)(C)C)c4ccccc4)C[C@@](O)([C@@H](OC(=O)c4ccccc4)[C@@H]21)C3(C)C (stereo not given in full),Potency,[1],inactive
same,outcome,[2],inactive
CC(=O)C1=C(O)C=C2Oc3c(C(C)=O)c(O)c(C)c(O)c3C2(C)C1=O (stereo not given),Potency,[1],inactive
same,outcome,[2],inactive
C[C@H]1O[C@H](O[C@H]2[C@H](O)[C@@H](O)[C@@H](O[C@H]3[C@H](O)[C@@H](O)C(O)O[C@H]3CO)O[C@H]2CO)[C@H](O)[C@@H](O)[C@H]1N[C@H]1C=C(CO)[C@@H](O)[C@H](O)[C@@H]1O (stereo not given in full),Potency,[1],inactive
same,outcome,[2],inactive
Cc1onc(-c2ccccc2)c1C(=O)N[C@@H]1C(=O)N2[C@@H](C(=O)O)C(C)(C)S[C@@H]12,Potency,[1],inactive
same,outcome,[2],inactive
O=C(C=Cc1ccc(CN(CCO)CCc2c[nH]c3ccccc23)cc1)NO,Potency,[1],inactive
same,outcome,[2],inactive
O=C1c2c(O)cccc2[C@@H]([C@@H]2O[C@H](CO)[C@@H](O)[C@H](O)[C@H]2O)c2cc(CO)cc(O)c21,Potency,[1],inactive
same,outcome,[2],inactive
C[C@@H]1[C@H](C)CC[C@]2(C(=O)O)CC[C@]3(C)C(=CC[C@@H]4[C@@]5(C)C[C@@H](O)[C@H](O)[C@@](C)(CO)[C@H]5CC[C@]43C)[C@@H]12,Potency,[1],inactive
same,outcome,[2],inactive
CC(C=CC(=O)NO)=C[C@@H](C)C(=O)c1ccc(N(C)C)cc1,Potency,[1],inactive
same,outcome,[2],inactive
COc1cc2c(cc1O)CCC1C2CC[C@@]2(C)C1CC[C@@H]2O (stereo not given in full),Potency,[1],inactive
same,outcome,[2],inactive
CCOc1cc2ncc(C#N)c(Nc3ccc(OCc4ccccn4)c(Cl)c3)c2cc1NC(=O)C=CCN(C)C,Potency,[1],inactive
same,outcome,[2],inactive
CCN(CC)CCNC(=O)c1c(C)[nH]c(C=C2C(=O)Nc3ccc(F)cc32)c1C,Potency,[1],inactive
same,outcome,[2],inactive
CC(C)(O)[C@H]1CC[C@@](C)([C@H]2[C@@H](O)C[C@@]3(C)[C@@H]4C[C@H](O[C@@H]5O[C@H](CO)[C@@H](O)[C@H](O)[C@@H]5O)[C@H]5C(C)(C)[C@@H](O[C@@H]6OC[C@@H](O)[C@H](O)[C@@H]6O)CC[C@@]56C[C@@]46CC[C@]23C)O1,Potency,[1],inactive
same,outcome,[2],inactive
CC(C)(C)[C@H](NC(=O)c1ccc(N)c(Cl)c1)C(=O)N1CCC[C@@H]1C(=O)N[C@H](C#N)CC(=O)O,"activity change, negative = inhibition",[1],-8.66% [at 6.45 µM]
same,"activity change, negative = inhibition",[2],176% [at 3.88 µM]
CC(C=CC=C(C)C=CC1=C(C)CCCC1(C)C)=CC=CC=C(C)C=CC=C(C)C=CC1=C(C)CCCC1(C)C,Potency,[1],inactive
same,outcome,[2],inactive
CN[C@@H]1C[C@H]2O[C@@](C)([C@H]1OC)n1c3ccccc3c3c4c(c5c6ccccc6n2c5c31)C(=O)N[C@H]4O,Potency,[1],inactive
same,outcome,[2],inactive
COC(=O)[C@@H]1CC2=CC(=O)CC[C@]2(C)[C@@]23O[C@@H]2C[C@@]2(C)[C@H](CC[C@@]24CCC(=O)O4)[C@@H]13,Potency,[1],inactive
same,outcome,[2],inactive
O=c1[nH]c(=O)n([C@H]2C[C@@H](O)[C@@H](CO)O2)cc1F,Potency,[1],inactive
same,outcome,[2],inactive
C=C1C(=CC=C2CCC[C@]3(C)[C@@H]([C@H](C)CCCC(C)(C)O)CC[C@@H]23)C[C@@H](O)C[C@@H]1O,Potency,[1],inactive
same,outcome,[2],inactive
C#Cc1cccc(Nc2ncnc3cc(OCCOC)c(OCCO)cc23)c1,Potency,[1],inactive
same,outcome,[2],inactive
same,Potency,[3],8.49 µM (active)
same,Potency,[4],14.8 µM (active)
same,Potency,[5],13.2 µM (active)
CC(C)(N)c1ccc(-c2nc3ccccc3nc2-c2ccccc2)cc1,Potency,[1],inactive
same,outcome,[2],inactive
same,Potency,[3],15.1 µM (active)
same,Potency,[6],13.5 µM (active)
same,Potency,[4],16.3 µM (active)
same,Potency,[5],20.5 µM (active)
CC(N[C@H]1CCCC[C@H]1NC(=O)c1ccc(Cl)cc1)c1cccc2ccccc12 (stereo not given in full),Potency,[1],inactive
same,outcome,[2],inactive
same,Potency,[4],6.61 µM (active)
same,Potency,[5],6.61 µM (active)
Nc1ccc(C(=O)Nc2cccc(-c3nc(N4CCOCC4)c4oc5ncccc5c4n3)c2)cn1,Potency,[1],inactive
same,outcome,[2],inactive
same,Potency,[4],1.15 µM (active) and 1.48 µM (active)
same,Potency,[5],1.29 µM (active) and 1.05 µM (active)
